Experimental data reported in the supplement of paper PMC10849652.
Targets with a hit are over-represented here; the source holds about 7,900 in all. About 0.6% of all pairs of compound and target were hits.

The targets below were run with COc1cc2ncnc(Nc3ccc(F)c(Cl)c3)c2cc1OCCCN1CCOCC1 [gefitinib] (assay: log2 fold change, soluble protein after heating vs DMSO (PISA); higher = thermal stabilisation; K562 cells, 10 uM, 30 min; active = over 0.2 and 3.5 SD of the protein, either way, in both replicates (recomputed)).
How it was run: (§1)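 Soluble protein was quantified by TMTpro 16plex LC-MS/MS after channel sums were equalised. It was obtained as the supernatant after 21,000xg for 90 min from pooled aliquots of K562 cells (2×10^6 cells/mL, 10 μM compound, 30 min) heated for 3 min across 48°C-58°C and extracted in PBS with 0.5% NP-40 at 4°C. Thermal stability values are relative to control samples and come from duplicates. They are given as log2 fold changes.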

UniProt Q9UHD2, sequence (Q9UHD2 whole entry, looked up): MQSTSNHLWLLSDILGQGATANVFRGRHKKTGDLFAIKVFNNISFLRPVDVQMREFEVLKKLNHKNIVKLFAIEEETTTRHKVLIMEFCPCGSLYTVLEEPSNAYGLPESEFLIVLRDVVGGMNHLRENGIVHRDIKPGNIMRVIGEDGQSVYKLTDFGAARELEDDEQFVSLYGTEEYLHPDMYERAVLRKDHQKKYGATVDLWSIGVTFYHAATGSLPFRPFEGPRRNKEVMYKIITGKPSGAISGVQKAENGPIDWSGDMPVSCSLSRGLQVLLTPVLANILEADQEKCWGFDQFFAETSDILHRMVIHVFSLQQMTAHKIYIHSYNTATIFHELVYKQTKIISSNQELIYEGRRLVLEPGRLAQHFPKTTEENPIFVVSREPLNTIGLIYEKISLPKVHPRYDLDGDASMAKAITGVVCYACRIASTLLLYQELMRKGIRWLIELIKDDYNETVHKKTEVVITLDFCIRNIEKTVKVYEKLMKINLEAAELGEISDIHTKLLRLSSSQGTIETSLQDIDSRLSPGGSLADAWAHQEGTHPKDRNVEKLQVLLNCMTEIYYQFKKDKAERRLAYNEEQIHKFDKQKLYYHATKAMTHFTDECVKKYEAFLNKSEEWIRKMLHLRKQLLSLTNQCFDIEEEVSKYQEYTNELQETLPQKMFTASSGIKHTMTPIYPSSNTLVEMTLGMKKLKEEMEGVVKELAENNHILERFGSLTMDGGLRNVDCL
UniProt Q13428, sequence (Q13428 whole entry, looked up): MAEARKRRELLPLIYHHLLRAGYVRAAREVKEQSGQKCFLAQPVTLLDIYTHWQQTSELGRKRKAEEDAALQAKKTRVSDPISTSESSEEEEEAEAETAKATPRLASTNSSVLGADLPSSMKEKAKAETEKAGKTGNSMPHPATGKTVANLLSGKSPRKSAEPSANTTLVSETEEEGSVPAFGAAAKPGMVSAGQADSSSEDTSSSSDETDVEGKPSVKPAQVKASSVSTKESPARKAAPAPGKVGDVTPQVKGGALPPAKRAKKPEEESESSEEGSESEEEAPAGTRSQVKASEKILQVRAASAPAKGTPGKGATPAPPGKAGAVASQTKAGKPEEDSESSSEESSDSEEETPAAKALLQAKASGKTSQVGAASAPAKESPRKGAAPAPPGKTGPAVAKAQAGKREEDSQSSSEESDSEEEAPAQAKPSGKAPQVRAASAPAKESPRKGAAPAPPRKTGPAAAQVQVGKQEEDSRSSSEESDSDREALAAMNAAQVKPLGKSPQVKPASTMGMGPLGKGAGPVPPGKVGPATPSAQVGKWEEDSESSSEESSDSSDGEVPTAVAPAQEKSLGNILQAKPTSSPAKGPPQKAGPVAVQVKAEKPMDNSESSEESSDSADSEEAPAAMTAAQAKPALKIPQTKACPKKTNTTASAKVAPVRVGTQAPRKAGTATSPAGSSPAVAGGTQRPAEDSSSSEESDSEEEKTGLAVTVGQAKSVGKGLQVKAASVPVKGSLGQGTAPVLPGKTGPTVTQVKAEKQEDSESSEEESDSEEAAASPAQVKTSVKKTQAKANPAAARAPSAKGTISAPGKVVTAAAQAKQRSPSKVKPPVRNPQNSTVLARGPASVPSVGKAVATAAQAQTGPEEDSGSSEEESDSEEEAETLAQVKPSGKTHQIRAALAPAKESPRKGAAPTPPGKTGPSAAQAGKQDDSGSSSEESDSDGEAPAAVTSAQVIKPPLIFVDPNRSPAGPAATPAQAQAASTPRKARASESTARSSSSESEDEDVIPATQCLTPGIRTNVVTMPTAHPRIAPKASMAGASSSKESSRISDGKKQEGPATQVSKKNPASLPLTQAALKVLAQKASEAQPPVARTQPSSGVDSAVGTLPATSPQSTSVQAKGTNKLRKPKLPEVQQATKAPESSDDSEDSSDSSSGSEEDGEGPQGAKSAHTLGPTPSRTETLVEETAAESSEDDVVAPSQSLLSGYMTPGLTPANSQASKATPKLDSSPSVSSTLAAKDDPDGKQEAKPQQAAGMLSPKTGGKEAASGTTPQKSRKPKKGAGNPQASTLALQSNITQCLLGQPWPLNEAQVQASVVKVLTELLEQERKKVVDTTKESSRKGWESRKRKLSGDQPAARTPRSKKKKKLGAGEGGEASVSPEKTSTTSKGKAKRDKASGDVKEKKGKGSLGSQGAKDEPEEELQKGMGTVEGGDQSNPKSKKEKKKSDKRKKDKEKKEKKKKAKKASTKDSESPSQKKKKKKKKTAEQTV
UniProt Q9NVC3, sequence (Q9NVC3 whole entry, looked up): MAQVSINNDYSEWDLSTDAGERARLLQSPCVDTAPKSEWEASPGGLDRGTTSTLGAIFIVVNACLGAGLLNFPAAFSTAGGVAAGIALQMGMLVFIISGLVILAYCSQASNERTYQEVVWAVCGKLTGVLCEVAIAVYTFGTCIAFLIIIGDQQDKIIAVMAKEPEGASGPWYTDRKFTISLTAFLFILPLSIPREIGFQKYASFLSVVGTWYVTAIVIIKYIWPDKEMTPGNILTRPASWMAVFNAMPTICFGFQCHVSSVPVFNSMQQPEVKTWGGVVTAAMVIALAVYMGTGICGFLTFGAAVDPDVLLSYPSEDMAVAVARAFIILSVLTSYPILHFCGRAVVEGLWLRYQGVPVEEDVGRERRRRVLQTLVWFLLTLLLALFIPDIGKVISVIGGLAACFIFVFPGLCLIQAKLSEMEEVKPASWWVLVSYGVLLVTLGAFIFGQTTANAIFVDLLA
UniProt Q9BYN0, sequence (Q9BYN0 whole entry, looked up): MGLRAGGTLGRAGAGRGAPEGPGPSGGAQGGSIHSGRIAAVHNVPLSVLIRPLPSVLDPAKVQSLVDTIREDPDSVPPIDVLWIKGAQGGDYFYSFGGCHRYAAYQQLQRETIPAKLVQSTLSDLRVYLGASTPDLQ
UniProt Q9UL54, sequence (Q9UL54 whole entry, looked up): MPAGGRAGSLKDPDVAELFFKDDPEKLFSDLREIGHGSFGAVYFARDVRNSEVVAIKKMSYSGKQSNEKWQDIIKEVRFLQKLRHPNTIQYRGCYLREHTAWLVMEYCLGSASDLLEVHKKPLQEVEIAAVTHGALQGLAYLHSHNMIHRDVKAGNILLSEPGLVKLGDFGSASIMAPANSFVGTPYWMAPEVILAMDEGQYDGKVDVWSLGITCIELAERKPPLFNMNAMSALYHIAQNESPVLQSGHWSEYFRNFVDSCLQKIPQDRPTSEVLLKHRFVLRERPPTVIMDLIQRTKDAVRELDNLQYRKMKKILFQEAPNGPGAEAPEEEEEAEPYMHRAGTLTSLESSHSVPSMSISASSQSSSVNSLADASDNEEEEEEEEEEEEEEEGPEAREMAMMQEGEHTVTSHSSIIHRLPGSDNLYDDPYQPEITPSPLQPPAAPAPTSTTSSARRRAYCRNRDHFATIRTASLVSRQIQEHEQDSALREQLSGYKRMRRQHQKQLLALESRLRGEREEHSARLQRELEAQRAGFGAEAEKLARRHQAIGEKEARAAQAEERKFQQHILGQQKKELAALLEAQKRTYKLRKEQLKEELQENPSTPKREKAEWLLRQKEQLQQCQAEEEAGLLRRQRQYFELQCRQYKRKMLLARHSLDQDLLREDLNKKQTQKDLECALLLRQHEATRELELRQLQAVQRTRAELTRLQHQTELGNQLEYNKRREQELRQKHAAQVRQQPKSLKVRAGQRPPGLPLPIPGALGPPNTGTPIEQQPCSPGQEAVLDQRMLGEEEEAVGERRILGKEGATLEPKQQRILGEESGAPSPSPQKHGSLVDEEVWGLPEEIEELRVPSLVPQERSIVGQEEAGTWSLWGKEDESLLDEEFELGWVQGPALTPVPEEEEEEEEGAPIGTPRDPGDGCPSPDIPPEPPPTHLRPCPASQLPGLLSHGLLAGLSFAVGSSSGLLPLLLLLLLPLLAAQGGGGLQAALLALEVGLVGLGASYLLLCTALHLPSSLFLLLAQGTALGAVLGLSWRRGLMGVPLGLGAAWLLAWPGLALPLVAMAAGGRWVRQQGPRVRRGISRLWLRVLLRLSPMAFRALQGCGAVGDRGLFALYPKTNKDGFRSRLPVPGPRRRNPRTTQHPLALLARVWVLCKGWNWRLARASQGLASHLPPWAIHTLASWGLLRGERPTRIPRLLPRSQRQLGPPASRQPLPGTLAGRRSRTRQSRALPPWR
UniProt P35711, sequence (P35711 whole entry, looked up): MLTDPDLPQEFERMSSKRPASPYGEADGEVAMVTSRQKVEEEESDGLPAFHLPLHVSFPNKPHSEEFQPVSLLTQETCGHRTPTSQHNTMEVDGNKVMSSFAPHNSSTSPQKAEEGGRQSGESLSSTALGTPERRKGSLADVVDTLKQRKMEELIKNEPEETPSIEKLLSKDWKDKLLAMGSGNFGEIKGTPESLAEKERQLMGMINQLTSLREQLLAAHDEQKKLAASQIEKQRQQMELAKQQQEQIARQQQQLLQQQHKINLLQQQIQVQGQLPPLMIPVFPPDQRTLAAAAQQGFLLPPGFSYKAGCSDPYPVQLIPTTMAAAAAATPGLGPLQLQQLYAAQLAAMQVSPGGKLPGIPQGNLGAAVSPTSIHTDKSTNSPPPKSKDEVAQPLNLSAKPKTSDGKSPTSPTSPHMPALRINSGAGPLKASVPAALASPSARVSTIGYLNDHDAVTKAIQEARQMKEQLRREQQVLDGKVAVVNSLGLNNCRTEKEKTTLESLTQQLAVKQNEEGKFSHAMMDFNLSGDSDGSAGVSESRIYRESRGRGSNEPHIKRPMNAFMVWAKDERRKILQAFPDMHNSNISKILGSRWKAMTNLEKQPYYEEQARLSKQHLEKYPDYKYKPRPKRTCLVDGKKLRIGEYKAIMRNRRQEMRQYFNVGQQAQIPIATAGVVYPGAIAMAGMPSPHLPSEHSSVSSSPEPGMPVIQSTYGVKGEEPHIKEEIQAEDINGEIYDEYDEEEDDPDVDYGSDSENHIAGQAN
UniProt Q13242, sequence (Q13242 whole entry, looked up): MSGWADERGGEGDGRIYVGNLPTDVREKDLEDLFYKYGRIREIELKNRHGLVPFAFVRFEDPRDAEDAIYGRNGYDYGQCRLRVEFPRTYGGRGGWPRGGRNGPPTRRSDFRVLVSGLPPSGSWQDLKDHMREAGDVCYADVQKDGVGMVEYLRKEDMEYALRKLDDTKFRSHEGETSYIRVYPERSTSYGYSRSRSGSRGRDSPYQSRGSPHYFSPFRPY

log2 fold change, inactive:
SSBP4 (UniProt Q9BWG4) -0.001
TK1 (UniProt K7ERV3) 0.026
TBK1 (UniProt Q9UHD2) -0.098
TBP (UniProt P20226) 0.044
TCOF1 isoform 6 (UniProt Q13428) 0.028
SPIRE1 (UniProt Q08AE8) -0.013
SPAG9 isoform 4 (UniProt O60271) -0.007
TEX30 (UniProt Q5JUR7) -0.079
SOX5 (UniProt P35711) -0.012
TBC1D20 isoform 3 (UniProt Q96BZ9) 0.148
SLC35B4 (UniProt Q969S0) 0.149
TM7SF2 (UniProt O76062) 0.059
TAOK2 (UniProt Q9UL54) -0.095
SLC38A7 (UniProt Q9NVC3) 0.035
SRXN1 (UniProt Q9BYN0) 0.012
SRSF9 (UniProt Q13242) -0.068
THAP9 (UniProt Q9H5L6) -0.142
TC2N (UniProt Q8N9U0) -0.066

What follows are targets tested with COc1cccc2cc(-c3nc([C@H]4CC[C@H](C(=O)O)CC4)n4ncnc(N)c34)[nH]c12 in the same assay as above.
How it was run: as §1

log2 fold change, inactive:
SSBP4 (UniProt U3KPY3) 0.212
SSBP4 (UniProt Q9BWG4) 0.029
TK1 (UniProt K7ERV3) 0
TBK1 (UniProt Q9UHD2) 0.08
TBP (UniProt P20226) 0.081
TCOF1 isoform 6 (UniProt Q13428) -0.105
SPIRE1 (UniProt Q08AE8) 0.049
TBC1D2 (UniProt Q9BYX2) -0.211
SPAG9 isoform 4 (UniProt O60271) -0.112
TEX30 (UniProt Q5JUR7) 0.031
SOX5 (UniProt P35711) 0.105
SMPD4 isoform 2 (UniProt Q9NXE4) 0.003
SRC isoform 2 (UniProt P12931) 0.219
SMARCA4 (UniProt P51532) -0.038
TBC1D20 isoform 3 (UniProt Q96BZ9) -0.032
SLC35B4 (UniProt Q969S0) 0.076
SREBF1 isoform 4 (UniProt P36956) 0.098
TAOK2 (UniProt Q9UL54) 0.003
SLC38A7 (UniProt Q9NVC3) 0.069
SRXN1 (UniProt Q9BYN0) 0.001
SRSF9 (UniProt Q13242) -0.128
SSB (UniProt E7ERC4) -0.37
THAP9 (UniProt Q9H5L6) 0.011
TC2N (UniProt Q8N9U0) 0.127
